Compound activity: PubChem BioAssay, several laboratories
IL1B NFkB inh: blocks IL-1B driven NFkB nuclear translocation in HUVEC cells; HUVEC IL-1B NFkB p65 nuclear translocation imaging; inhibition, % at 2 µM; 0.43% of 94,000 active; AID 796;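 active means inhibition above about 30% together with a positive call from visual inspection of the well image, limit read from the data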;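 further: nuclear over cytoplasmic p65 intensity ratio measured by imaging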
IL1B NFkB pot: enhances IL-1B driven NFkB nuclear translocation | HUVEC IL-1B NFkB p65 nuclear translocation imaging | activation, % at 2 µM | 0.3% of 94,000 active | AID 819;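 active means activation above 40%, about the mean plus 3 SD, also judged a hit on visual image review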;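 further: percent activation is computed from the nuclear over cytoplasmic p65 intensity ratio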
HUVEC tox IL1B: toxic to HUVEC cells under IL-1B stimulation | HUVEC cell count loss, Hoechst imaging, IL-1B stimulated | cell count reduction, % at 2 µM | 0.41% of 94,000 active | AID 845;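 active means cell count reduction more than 3 SD above the screen-wide mean, cut at about 70% in these data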
MRP reversal: reverses drug resistance mediated by MRP; H69AR cells + 2 uM doxorubicin, CellTiter-Glo, 72 h; differential viability (reversal), % at 10 µM; 0.04% of 85,000 active; AID 602;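 active means viability drop by adding the cancer drug above about 55%, with treated viability meeting a 40% cutoff, limit read from the data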;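 further: larger differential means the compound sensitizes cells more to doxorubicin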
SDO1 yeast rescue: sdo1-depleted yeast growth rescue | S. cerevisiae sdo1-depleted JHY4D growth rescue, OD600 30 h; hits give high values; pdr5 snq2 efflux-pump mutant strain | z-score at 10 µM | 0.21% of 140,000 active | AID 817;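 active means z-score above 3 at both the 24 hr and the 30 hr optical density reads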
MRP1 act: activates MRP-1; H69AR cells + doxorubicin, viability rescue, CellTiter-Glo; viability increase, % at 10 µM; 0.61% of 140,000 active;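 active means viability gain under doxorubicin at or above a set limit, the compound median plus 3 SD, cut at about 4.7% in these data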;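 further: MRP-1 overexpressing cells given doxorubicin 25 µM after compound pretreatment; 18-22 h compound pretreatment then 72 h with doxorubicin before readout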
Hits are given with their value. In the library only some 1.4% were active in any assay of this set; here they are far more common.

Screening O=C(N/N=C/C=C/c1ccccc1)c1n[nH]c2c1CCC2 returned IL1B NFkB inh 34, IL1B NFkB pot inactive, HUVEC tox IL1B inactive, SDO1 yeast rescue inactive and MRP1 act inactive.
Screening Cc1cc(=O)n(CC(C)O)c(O)c1C#N (stereo not given) returned IL1B NFkB inh 99, IL1B NFkB pot inactive, HUVEC tox IL1B 89, MRP reversal inactive, SDO1 yeast rescue inactive and MRP1 act inactive.
For Cc1cc(C)c(NC(=O)c2sc3nc4c(cc3c2N)C(=O)CC(C)(C)C4)c(C)c1 the results were SDO1 yeast rescue inactive and MRP1 act 5.4.
For CN(C)c1cccc(C(=O)Nc2cc(C(F)(F)F)ccc2-n2cnc3ccccc32)c1 the results were SDO1 yeast rescue inactive and MRP1 act inactive.
`CC12CCC(C(=O)N(CSC(=S)N/N=C\c3ccccc3Cl)C1=O)C2(C)C` (stereo not given) gave IL1B NFkB inh 99.5, IL1B NFkB pot inactive, HUVEC tox IL1B 94.7, MRP reversal inactive, SDO1 yeast rescue inactive and MRP1 act inactive.
For CC12CCC(C(=O)N(CSC(=S)N/N=C\c3ccccc3)C1=O)C2(C)C (stereo not given) the results were IL1B NFkB inh inactive, IL1B NFkB pot inactive, HUVEC tox IL1B inactive, MRP reversal inactive, SDO1 yeast rescue inactive and MRP1 act 4.8.
For CN1OC(c2ccccc2)=C(CO)C1c1ccccc1 (stereo not given) the results were SDO1 yeast rescue inactive and MRP1 act inactive.
`Cc1ccc(S(=O)(=O)N(C)C)cc1NC(=O)CCNC(=O)c1ccccc1Cl` gave SDO1 yeast rescue inactive and MRP1 act inactive.
`Cc1oc(-c2ccccc2F)nc1CSCC(=O)NCc1ccc2c(c1)OCO2` gave IL1B NFkB inh inactive, IL1B NFkB pot inactive, HUVEC tox IL1B inactive, MRP reversal inactive, SDO1 yeast rescue inactive and MRP1 act inactive.
For COc1ccc(C(C)=O)cc1CSc1nnc(Nc2ccccc2C)s1 the results were SDO1 yeast rescue inactive and MRP1 act 6.0.
CC12CCC(c3nnc(SCc4ccc(Cl)cc4)nc31)C2(C)C (stereo not given) was read as IL1B NFkB inh inactive, IL1B NFkB pot inactive, HUVEC tox IL1B inactive, MRP reversal inactive, SDO1 yeast rescue inactive and MRP1 act 5.7.
`CCCC(C)C(=O)NCc1ccccc1OC` (stereo not given) gave IL1B NFkB inh inactive, IL1B NFkB pot 123, HUVEC tox IL1B inactive, MRP reversal inactive, SDO1 yeast rescue inactive and MRP1 act inactive.
C=CCn1c(SCC(=O)c2ccc(OC)cc2)nnc1C(C)NC(=O)c1cccs1 (stereo not given) was read as IL1B NFkB inh 49, IL1B NFkB pot inactive, HUVEC tox IL1B 94, MRP reversal inactive, SDO1 yeast rescue inactive and MRP1 act inactive.
`CC(C)(C)C(=O)/C(=C\c1ccc([N+](=O)[O-])cc1)n1cncn1` gave IL1B NFkB inh 69, IL1B NFkB pot inactive, HUVEC tox IL1B inactive, MRP reversal inactive, SDO1 yeast rescue inactive and MRP1 act inactive.
Screening CC1CCN(C(=O)C2CCC(C)(C(=O)O)C2(C)C)CC1 (stereo not given) returned SDO1 yeast rescue inactive and MRP1 act inactive.
Screening N#C/C(=C\c1ccc([N+](=O)[O-])o1)c1nc2ccccc2[nH]1 returned SDO1 yeast rescue inactive and MRP1 act inactive.
Screening CCCCCCCOC(=O)C1=C(C)Nc2ncnn2C1c1cccs1 (stereo not given) returned IL1B NFkB inh inactive, IL1B NFkB pot 41, HUVEC tox IL1B inactive, MRP reversal inactive, SDO1 yeast rescue inactive and MRP1 act inactive.
For O=C(CSc1nnc(-c2cccs2)o1)OC1CCCCC1 the results were MRP reversal inactive, SDO1 yeast rescue inactive and MRP1 act inactive.
For Cc1ccc(C)c(Cn2nnc3c(=O)[nH]c(C4CCCN(C(=O)CC(C)C)C4)nc32)c1 (stereo not given) the results were IL1B NFkB inh inactive, IL1B NFkB pot inactive, HUVEC tox IL1B inactive, MRP reversal inactive, SDO1 yeast rescue inactive and MRP1 act inactive.
CC(=O)NC1=NN(C(C)=O)C(c2sccc2C)S1 (stereo not given) was read as IL1B NFkB inh inactive, IL1B NFkB pot inactive, HUVEC tox IL1B inactive, MRP reversal inactive, SDO1 yeast rescue inactive and MRP1 act inactive.
`COC(=O)c1cn(C(=O)c2cccs2)c2ccccc12` gave IL1B NFkB inh inactive, IL1B NFkB pot inactive, HUVEC tox IL1B 95, MRP reversal inactive, SDO1 yeast rescue inactive and MRP1 act inactive.
`CN=C1S/C(=C\c2cc(C)n(-c3ccccc3F)c2C)C(=O)N1C` gave IL1B NFkB inh inactive, IL1B NFkB pot inactive, HUVEC tox IL1B inactive, SDO1 yeast rescue inactive and MRP1 act 5.9.
For COC(=O)c1[nH]c2ccc(Cl)cc2c1NC(=O)CN1CCc2cc(OC)c(OC)cc2C1 the results were IL1B NFkB inh inactive, IL1B NFkB pot inactive, HUVEC tox IL1B inactive, MRP reversal inactive, SDO1 yeast rescue inactive and MRP1 act inactive.
FC(F)(F)c1ccc(N2CCN(c3ncnc4c3nnn4Cc3ccccc3Cl)CC2)cc1 was read as IL1B NFkB inh inactive, IL1B NFkB pot inactive, HUVEC tox IL1B inactive, MRP reversal inactive, SDO1 yeast rescue inactive and MRP1 act inactive.
For Cn1c(C(=O)NCc2ccccc2)cc2oc3ccccc3c21 the results were IL1B NFkB inh inactive, IL1B NFkB pot inactive, HUVEC tox IL1B inactive, MRP reversal inactive, SDO1 yeast rescue inactive and MRP1 act 5.2.
CC(=O)Nc1ccc(S(=O)(=O)NCCc2ccc(S(N)(=O)=O)cc2)cc1 was read as IL1B NFkB inh 30.2, IL1B NFkB pot inactive, HUVEC tox IL1B inactive, SDO1 yeast rescue inactive and MRP1 act inactive.
`Cc1onc(-c2ccccc2Cl)c1C(=O)Nc1cccc(-c2cn3cccnc3n2)c1` gave IL1B NFkB inh 94, IL1B NFkB pot inactive, HUVEC tox IL1B 85, MRP reversal inactive, SDO1 yeast rescue inactive and MRP1 act inactive.
`O=C(CCCCCn1c(SCc2ccncc2)nc2ccccc2c1=O)NCc1ccco1` gave IL1B NFkB inh inactive, IL1B NFkB pot inactive, HUVEC tox IL1B inactive, MRP reversal inactive, SDO1 yeast rescue inactive and MRP1 act inactive.
`CC1(C)Cc2c(cnn2-c2ccccc2)C(=O)/C1=N\NC(=O)c1ccncc1` gave IL1B NFkB inh inactive, IL1B NFkB pot inactive, HUVEC tox IL1B inactive and MRP reversal inactive.
For O=C(N/C(=C/c1cccc([N+](=O)[O-])c1)C(=O)N1CCCCCC1)c1cccs1 the results were SDO1 yeast rescue inactive and MRP1 act inactive.
COC(=O)C(O)(CC(=O)Nc1ccc(Cl)cc1Cl)C(F)(F)F (stereo not given) was read as IL1B NFkB inh inactive, IL1B NFkB pot inactive, HUVEC tox IL1B inactive, MRP reversal inactive, SDO1 yeast rescue inactive and MRP1 act inactive.
Screening O=C1OC(c2ccccc2)/C(=C(/O)c2ccc(Cl)cc2)C1=O (stereo not given) returned IL1B NFkB inh 38.0, IL1B NFkB pot inactive, HUVEC tox IL1B inactive, MRP reversal inactive, SDO1 yeast rescue inactive and MRP1 act inactive.
For O=C(Nc1ccc2c(c1)oc1ccccc12)N1CCOCC1 the results were IL1B NFkB inh inactive, IL1B NFkB pot inactive, HUVEC tox IL1B 71.1, MRP reversal inactive, SDO1 yeast rescue inactive and MRP1 act inactive.
Screening O=C(CN1C(=O)CCSc2ccccc21)Nc1ccc2c(c1)OCCO2 returned IL1B NFkB inh inactive, IL1B NFkB pot inactive, HUVEC tox IL1B inactive, SDO1 yeast rescue inactive and MRP1 act inactive.
